Most compounds without a hit are left out; they make up all but 2.8% or so of the library.
Mito fusion yeast – inhibitors of mitochondrial division or activators of mitochondrial fusion | S. cerevisiae fusion-defective mutant growth rescue, CellTiterGlo 48 h | Potency, µM (doses to about 46.1 µM), actives largely listed as activators | 320,000 tested, 0.23% active | AID 485298; note: nearly all actives have a fitted effect of over 45% in size
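Compounds are tested for their ability to restore growth of mitochondrial fusion-defective yeast strains at non-permissive 37C in YPEG medium over 48 hours. Viability is quantified by luciferase luminescence.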
GLP1R ag – GLP-1 receptor (human) agonism | P43220 | HEK293 GLP-1R CRE-luciferase, luminescence, 4-6 h; cells express a hypersensitive GLP-1R form | Potency, µM (top dose mostly 45.6 µM), actives largely listed as activators | 380,000 tested, 0.007% active
Target sequence (P43220 whole entry, looked up): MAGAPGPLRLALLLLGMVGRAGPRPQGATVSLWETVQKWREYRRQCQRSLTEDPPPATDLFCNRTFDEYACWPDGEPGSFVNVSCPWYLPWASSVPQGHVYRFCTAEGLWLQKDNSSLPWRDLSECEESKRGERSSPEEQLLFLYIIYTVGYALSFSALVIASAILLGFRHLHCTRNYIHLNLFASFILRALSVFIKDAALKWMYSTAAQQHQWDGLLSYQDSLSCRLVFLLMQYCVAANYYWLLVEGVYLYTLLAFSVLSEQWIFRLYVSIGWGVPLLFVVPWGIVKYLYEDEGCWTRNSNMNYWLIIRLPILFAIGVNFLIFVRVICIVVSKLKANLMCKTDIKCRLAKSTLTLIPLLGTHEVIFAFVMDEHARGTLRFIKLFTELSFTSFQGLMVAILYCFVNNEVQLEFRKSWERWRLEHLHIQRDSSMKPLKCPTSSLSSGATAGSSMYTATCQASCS
BRCA1 expr act – BRCA1 expression activation; 380,000 tested, 1.1% active; Potency, µM (top dose mostly 46.1 µM), hits mostly activators; AID 624202; MCF7-BRCA1-FFLuc reporter, luminescence, 48 h; response scale: scaled: vehicle 0%, 10 µM genistein 100%; note: nearly all actives have a fitted effect of over 80% in size
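Quantitative HTS in MCF7 cells stably reporting BRCA1 expression via firefly luciferase. Compound treatment lasts 48 h at 37 °C in phenol-red free MEM. Activation is expressed relative to genistein at 10 microM and DMSO.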
GLP1R inv ag – acts as inverse agonist at human GLP-1 receptor; P43220; HEK293 GLP-1R CRE-luciferase, luminescence, 24 h; GLP-1R form is constitutively active; Potency, µM (doses to about 38.3 µM), usual class: inhibitors; 410,000 tested, 1.6% active; AID 624417; note: nearly all actives have a fitted effect of over 55% in size
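Seeding at 200 cells/uL, 12 h culture, 24 hr compound treatment, then luciferase reagent and a luminescence read; cells are HEK293 stably expressing a constitutively active GLP-1R plus cAMP-responsive luciferase.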
HEK293 tox – cytotoxicity counter-screen for GLP-1 receptor inverse agonists. HEK293 cAMP-luciferase reporter cells, luminescence, 24 h. Potency, µM (highest dose often 38.3 µM), most hits filed as inhibitors. 410,000 tested, 0.13% active. AID 624418;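 note: loss of luciferase light is scored as toxicity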
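Compound-treated cells are incubated 24 hr at 37 deg C under 5% CO2 after a 12 hour attachment period, then luciferase detection reagent is added and luminescence is measured following 12 min at room temperature; lowered signal indicates toxicity.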
Each line names hits and unclear results; the compound was inactive in the other large screens; ! = a repeat was not active. Calls come from the whole dose curve; as a rule, active = well fitted curve in the direction sought with a large enough effect; inconclusive = small, poorly fitted or top-dose-only effect, or another doubt; inactive = no such curve, though single readings can be large; an effect the other way counts as inactive or inconclusive.

COc1ccccc1NC(=O)Nc1nc(CC(=O)Nc2cccc(F)c2)cs1	GLP1R inv ag inconclusive, HEK293 tox inconclusive
CC(C)(C)C(=O)/C(=C\c1ccc([N+](=O)[O-])cc1)n1cncn1	none (no result: GLP1R ag, BRCA1 expr act, GLP1R inv ag, HEK293 tox)
Cc1ccc(Cc2c(C)nn(-c3nc(C)c(C(=O)N4CCCCC4C)s3)c2C)cc1 (configuration not stated)	none (no result: Mito fusion yeast, GLP1R ag, BRCA1 expr act)
N#CCCCc1cn(-c2nc3ccccc3s2)nn1	BRCA1 expr act 10µM (no result: Mito fusion yeast)
Cc1ccc(C(OCC(O)CNC(C)c2ccccc2)c2ccccc2)cc1 (configuration not stated)	GLP1R inv ag inconclusive, HEK293 tox inconclusive
CCOC(=O)c1c(C)[nH]c(C(=O)OCC(=O)Nc2ccc(Cl)cn2)c1C	none
CC1=NNC(=O)/C1=C\c1cn(-c2ccccc2)nc1-c1cccs1	GLP1R inv ag inconclusive, HEK293 tox 7.9µM
CC(C)(C)c1ccc(C(=O)N2CCC(NC(=O)c3ccccc3)CC2)cc1	Mito fusion yeast 35µM
Cc1ccc(OCc2ccc(C(=O)Nc3ccc(S(N)(=O)=O)cc3)o2)cc1	BRCA1 expr act 10µM
COc1ccc(N(CC(=O)Nc2ccccc2C(=O)NCc2ccco2)S(C)(=O)=O)cc1	none
Nc1nc2c(ncn2[C@H]2C[C@H](O)[C@@H](CO)O2)c(=O)[nH]1	none
Clc1ccc(C=NN2CCCCCC2)cc1	BRCA1 expr act 10µM (no result: Mito fusion yeast)
CC(=O)c1sc(NC(=O)Cc2c(F)cccc2Cl)nc1C	none
Cc1ccc(N(CC(=O)Nc2cc(Cl)ccc2Oc2ccccc2)S(C)(=O)=O)c(C)c1	GLP1R inv ag 7.1µM
O=C(CN1CC(c2ccccc2)CC1=O)Nc1ccc2c(c1)OCO2 (configuration not stated)	none
Cc1ccc(Oc2ncccc2/C=N/OCc2ccc(Cl)c(Cl)c2)cc1	GLP1R inv ag 10µM
COc1ccc(CN2CCC(CNS(=O)(=O)c3cccc(C(F)(F)F)c3)CC2)cc1	GLP1R inv ag 11µM
Cc1ccc(Nc2nc(CSc3nnc(-c4ccccc4)n3C)cs2)cc1	BRCA1 expr act 3.5µM, GLP1R inv ag inconclusive
CCOC(=O)c1c(-c2ccccc2)oc2ccc(OC)cc12	GLP1R inv ag inconclusive
COc1ccccc1CN(C)CC(=O)NC(=O)NC1CCCCC1	GLP1R inv ag 4.5µM
O=C(Cc1cccc(C(F)(F)F)c1)NCc1cccc(Cl)c1	GLP1R inv ag 10µM
COc1cc([C@H]2c3[nH]c4ccccc4c3C[C@H]3C(=O)N4[C@@H](c5cc(OC)c(OC)c(OC)c5)c5[nH]c6ccccc6c5C[C@H]4C(=O)N23)cc(OC)c1OC	GLP1R inv ag 10µM
Cc1cn(CCC(=O)Nc2ccccc2N2CCOCC2)c2ccccc12	BRCA1 expr act inconclusive
CCOc1cccc(C(=O)Nc2ccc(-c3nc4cc(C)cc(C)c4o3)cc2)c1	none (no result: Mito fusion yeast, GLP1R ag, BRCA1 expr act)
O=C(N/N=C1\CCCc2c1[nH]c1ccc(Cl)cc21)c1ccncc1	GLP1R inv ag 7.1µM, HEK293 tox inconclusive
CCC1CCc2sc(C(=O)N(C)CC(=O)Nc3ccc(N4CCOCC4)cc3)cc2C1 (configuration not stated)	GLP1R inv ag inconclusive, HEK293 tox inconclusive
COc1ccccc1NC(=O)CC(c1ccc(OC(C)C)cc1)c1ccccc1OC (configuration not stated)	GLP1R inv ag 11µM
COc1ccccc1C(=O)Nc1nnc2n1CCS2	none (no result: Mito fusion yeast)
Cc1ccc(S(=O)(=O)N2CCN(C(=O)c3cc4c(s3)CCCC4)CC2)c(C)c1	Mito fusion yeast inconclusive
CC(C)c1nc2cc(Cl)ccc2n(Cc2ccccc2)c1=O	GLP1R inv ag 7.9µM
CCCn1c(=N)n(CC(=O)c2ccc(Cl)cc2)c2ccccc21	GLP1R inv ag 7.9µM
O=C(Nc1ccccn1)c1onc2c1CCCC2	GLP1R inv ag 2.5µM
Cc1ccc(-c2onc3ccc(C(=O)O)cc23)cc1	Mito fusion yeast inconclusive
O=C(O)c1ccc(N2N=C(c3ccccc3)CC2c2ccccc2)cc1 (configuration not stated)	GLP1R inv ag inconclusive
Cc1ccc(Nc2nc(N)nc(CCl)n2)cc1	BRCA1 expr act inconclusive, GLP1R inv ag inconclusive
O=c1c(N2CCCCC2)coc2ccccc12	BRCA1 expr act 8.9µM
CN(C)c1ccc(/C=N/Nc2nc3ccccc3o2)cc1	GLP1R inv ag 3.5µM
Cc1cc(C)c(S(=O)(=O)c2ccccc2C)c(SCC(C)C)n1	GLP1R inv ag inconclusive
Cc1cc(Cl)cc(Cl)c1OCCOCCN(C)C	GLP1R inv ag 11µM
CC(C)(/C=N/O)/[N+]([O-])=C/c1ccccc1C(F)(F)F	none
CCCN1CCN(CCCNC(=O)c2ccc3c(Cl)c4c(nc3c2)CCCC4)CC1	GLP1R inv ag 5.01µM, HEK293 tox inconclusive
CCOC(=O)c1ccc(NC(=O)CCn2nnc3ccccc32)cc1	none
CN(C)c1ccc(C=NNC(=S)Nc2ccc(F)cc2)cc1	BRCA1 expr act 4µM (no result: Mito fusion yeast)
CN(C)S(=O)(=O)c1cccc(C(=O)NCC(=O)NC2CCN(Cc3ccccc3)CC2)c1	none
CCCCn1c(=NC(=O)c2ccc3c(c2)OCO3)c(C#N)cc2c(=O)n3cccc(C)c3nc21	none
Cc1ccccc1OCC(O)CN(Cc1ccccc1O)C1CCCCC1 (configuration not stated)	GLP1R inv ag 11.2µM, HEK293 tox inconclusive
Cc1cccc(C(=O)NCCCNC(=O)c2ccco2)c1	none
COc1cc2c(cc1OC)C(C)N(C(=O)c1cc3c(s1)-c1c(C)cccc1OC3)CC2 (configuration not stated)	Mito fusion yeast 25µM, GLP1R inv ag inconclusive
COc1cc2c(cc1OC)C(C)N(C(=O)c1cc3c(s1)-c1ccccc1OC3)CC2 (configuration not stated)	Mito fusion yeast 20µM
CN(C)S(=O)(=O)c1ccc(N2CCCC2)c(C(=O)NC2(C)CCS(=O)(=O)C2)c1 (configuration not stated)	none
CN1CCN/C1=C(/C(Cl)=C(Cl)Cl)[N+](=O)[O-]	BRCA1 expr act inconclusive
CCOC(=O)C1(Cc2cccc(OC)c2)CCN(Cc2cccc(O)c2)CC1	GLP1R inv ag 11.2µM
COc1cc(OC)c(C2CC(=O)N3CN(c4ccc(C)cc4)CSC3=C2C#N)cc1OC (configuration not stated)	BRCA1 expr act 6.31µM
CSc1ncc(-c2ccc(Cl)cc2)[nH]1	BRCA1 expr act 10µM
CC(=O)NCCNC(=O)c1ccc2c(=O)n(CCc3ccccc3)c(=O)[nH]c2c1	BRCA1 expr act 4.5µM (no result: Mito fusion yeast)
O=C(/C=C/c1cn(-c2ccccc2)nc1-c1cccnc1)c1ccco1	GLP1R inv ag inconclusive, HEK293 tox inconclusive
COc1cccc(-c2csc(N3CCN(C(=O)Nc4ccccc4Cl)CC3)n2)c1	Mito fusion yeast inconclusive, GLP1R inv ag inconclusive
Clc1ccc(CNc2ccc3nnc(-c4ccccc4)n3n2)cc1	none
COc1ccc(C2NC(c3ccc(OC)cc3)C(c3ccccc3)C(=O)C2c2ccccc2)cc1 (configuration not stated)	GLP1R inv ag 5.6µM
Cc1cc(/C=N/Nc2ccc([N+](=O)[O-])cn2)c(C)n1-c1ccccc1	BRCA1 expr act 10µM
CN(C)c1ccc(N=Nc2ccc(C(=O)O)cc2)cc1	BRCA1 expr act inconclusive, GLP1R inv ag 2.5µM, HEK293 tox inconclusive
